HCV inh: HCV inhibition. Huh7.5.1 HCVcc-Cre infection, luciferase reporter, 44 h. Potency, µM (doses to about 41.8 µM), inactives show top-dose activity change, negative = inhibition, usual class: inhibitors. 340,000 compounds, 3.4% hits. AID 651820; note: % is set by controls: 0 for no effect and ±100 for the full control effect
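Cells (1,000/well) were plated 4 h before compound, then infected with HCVcc-Cre virus (~0.5 moi). After 44 h further culture, infection was read as luciferase luminescence following a 15 min substrate incubation at room temperature.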
SARS PLpro yeast: blocks SARS-CoV papain-like protease in a yeast assay; S. cerevisiae expressing SARS-CoV PLpro, growth rescue; Potency, µM (series often up to 32.9 µM), for inactives: at the highest dose activity, positive = growth rescue, usual class: activators; 330,000 compounds, 0.19% hits; calls by dose curve; note: 0% is about no effect; nearly all actives have a fitted effect of over 55% in size
Pf growth 48h: inhibits P. falciparum growth in the first generation, 48 h; Potency, µM (series often up to 28.7 µM), without a hit: top-dose activity change, negative = inhibition, actives largely listed as inhibitors; 310,000 compounds, 5.9% hits; P. falciparum luciferase growth in erythrocytes, 48 h; note: % is set by controls: 0 for no effect and ±100 for the full control effect
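First compound was added to culture medium, then infected red cells at 0.1% parasitemia and 2% hematocrit (final). After incubation at 37 C under 5% CO2, luciferase detection reagent was dispensed and light output recorded.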
AMA1-RON2 inh: disrupts binding of P. falciparum AMA1 to RON2; AlphaScreen AMA1-biotinylated RON2 peptide binding; Potency, µM (doses to about 58.2 µM), without a hit: at the top dose activity change, negative = inhibition, most hits filed as inhibitors; 360,000 compounds, 0.2% hits; AID 720542;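 note: 0% = vehicle wells and -100% = peptide control; nearly all actives have a fitted effect of over 45% in size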
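AMA1 (3D7) with his tag at 25 nM final met compounds first, then biotinylated RON2 peptide at 25 nM; detection used donor plus acceptor beads, 10 µg/mL apiece, read by AlphaScreen after 30 min at room temperature.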
Pf growth 96h: P. falciparum growth inhibition at 96 hour, primary screen for plastid delayed-death inhibitors | Potency, µM (top dose mostly 28.7 µM), for inactives: at the highest dose activity change, negative = inhibition, usual class: inhibitors | P. falciparum luciferase reporter growth, 96 h | 320,000 compounds, 6.9% hits; note: % is set by controls: 0 for no effect and ±100 for the full control effect
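Plates of compound plus infected erythrocytes (2% hematocrit, 0.05% parasitemia final) incubate 96 hours, 37 C, 5% CO2. Detection reagent added; reduced luminescence from the parasites' luciferase reporter flags inhibition.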
NS1 inh: influenza NS1 inhibition; Potency, µM (series often up to 46.1 µM), for the others: top-dose activity, positive = more growth; 270,000 compounds, 0.4% hits; AID 2326; calls by dose curve; note: actives are rising curves; nearly all actives have a fitted effect of over 50% in size
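Read-out: OD600 growth recovery of NS1-expressing budding yeast. Cells grown overnight at 30C in -URA glucose medium, washed, resuspended and diluted 1:100 in 2% galactose assay medium, pH 6.0. Same strain lacking NS1 served as positive control.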
* hit, by the source's call; i = inactive; ? = inconclusive; . = no result shown; [ ] = remark or other dose. Most compounds without a hit are left out; they make up all but 12% or so of the library. Unless noted, calls come from the whole dose curve; as a rule, active = well fitted curve in the direction sought with a large enough effect; inconclusive = small, poorly fitted or top-dose-only effect, or another doubt; inactive = no such curve, though single readings can be large; an effect the other way counts as inactive or inconclusive. Potency is the fitted concentration of half-maximal effect.

SMILES	HCV inh	SARS PLpro yeast	Pf growth 48h	AMA1-RON2 inh	Pf growth 96h	NS1 inh
CCCCCCC(=O)N1C/C=C\C(c2ccc(OC)cc2)N(Cc2ccc(F)cc2)C(=O)C1 (centres undefined)	-2%	-12%	?	-11%	?	-67%
COc1ccc(C(=O)CN2C3=NCCCN3c3ccccc32)cc1OC	?	9%	5%	-3%	-24%	-13%
Cc1ccc(-n2nc3c(=O)n(CC(=O)NCCc4ccccc4C)nc(C)c3c2C)cc1	5µM*	0%	?	21%	39%	-2%
COc1ccccc1N(CC(=O)N1CCCC1)S(=O)(=O)c1cc([N+](=O)[O-])ccc1Cl	8%	3%	.	-1%	.	.
CCCCCCSc1ncc(C#N)c(N)n1	17%	0%	29%	13%	-26%	-50%
CN=c1scc(-c2ccc([N+](=O)[O-])cc2)n1/N=C/c1ccco1	12%	-3%	338%	-11%	i	1%
O=S(=O)(NCCC1=CCCCC1)c1ccc(OC(F)(F)F)cc1	0%	-1%	8%	20%	33%	.
O=C(Nc1ccccc1)C1=C[C@@H](C2CCCCC2)C[C@@H](OCCCCO)O1	0.32µM*	-1%	98%	2%	0%	0%
COCCCNc1nc2c([nH]1)c(=O)[nH]c(=O)n2C	16%	1%	11%	14%	0%	5%
CC1CCCN(c2nc3nonc3nc2N2CCCC(C)C2)C1 (centres undefined)	-16%	-25%	10µM*	-6%	-8%	-2%
Cc1ccc(CNS(=O)(=O)c2ccc3oc(C(=O)O)c(C)c3c2)cc1	0%	-6%	14%	-3%	?	9%
N=c1c(C(=O)NCc2ccco2)cc2c(=O)n3ccccc3nc2n1CC1CCCO1 (centres undefined)	?	.	.	-10%	.	.
COCCn1cnc2c(c1=O)c1nc3ccccc3nc1n2/N=C/c1cccc(OC)c1OC	.	.	.	.	.	-35%
CCOC(=O)C1CCCN(C(=O)c2cc(S(=O)(=O)Nc3ccccc3OC)ccc2C)C1 (centres undefined)	10µM*	3%	?	-15%	?	-3%
CCN(CC(=O)N1CCCCCC1)S(=O)(=O)c1ccc(Cl)cc1	12%	.	?	-5%	19%	1%
COc1ccccc1C(=O)NCCC(=O)N1CCN(c2ccccc2Cl)CC1	22%	0%	8.3µM*	33%	12µM*	.
O=C(NCC(c1ccco1)N1CCN(c2ccccc2)CC1)OCc1ccccc1 (centres undefined)	-6%	-1%	?	-1%	4.1µM*	-20%
Cc1ccc(S(=O)(=O)N(C)C)cc1NC(=S)NC(=O)C12CC3CC(CC(C3)C1)C2	16µM*	-12%	?	18%	?	5%
NC1=NC(=O)/C(=C/C=C/c2cccs2)S1	4%	.	.	3%	.	.
CCOc1ccccc1-c1cc(C(=O)N/N=C/c2ccc3c(c2)OCO3)c2ccccc2n1	-4%	2%	2.3µM*	-9%	.	3%
OC(CN1CCC(Cc2ccc(F)cc2)CC1)c1ccc(Cl)cc1 (centres undefined)	.	.	1.5µM*	.	2.1µM*	-9%
COc1ccc(NS(=O)(=O)c2cc(NC(=O)c3ccc(C)o3)ccc2N2CCCCC2)cc1	?	14%	9.3µM*	-5%	?	26%
CCCCCC(=O)NNC(=S)NC(=O)c1ccccc1[N+](=O)[O-]	2%	0%	?	103%	?	2%
CN(C)c1ccc(C(CNC(=O)c2ccc(-c3ccccc3)cc2)N2CCOCC2)cc1 (centres undefined)	8%	0%	13µM*	.	?	.
Cn1cccc1C(=O)NC(=O)COC(=O)c1ccc(S(C)(=O)=O)cc1	2%	-4%	.	-2%	.	.
SMILES	HCV inh	SARS PLpro yeast	Pf growth 48h	AMA1-RON2 inh	Pf growth 96h	NS1 inh
CCC1=NN(C(=O)c2cccc([N+](=O)[O-])c2)C(O)(c2ccc(C)cc2)C1 (centres undefined)	-9%	5%	4.1µM*	57%	-24%	-9%
Cc1nn(CC(=O)NC2CCC(C)CC2)c(C)c1[N+](=O)[O-] (centres undefined)	1%	3%	23%	0%	-6%	.
Cc1cccc(NC(=O)CN2C(=O)S/C(=C\c3ccccn3)C2=O)c1	-20%	1%	-17%	12%	4.1µM*	0%
Cc1cc(OCC(=O)NNC(=O)c2ccncc2)ccc1C(C)C	28%	.	?	68%	10%	.
CCC(O)CNc1nc(SC)nc2sc3c(c12)CCN(C)C3 (centres undefined)	-2%	2%	.	6%	.	?
N#Cc1cnc(SCC(=O)c2ccccc2)nc1N	8%	0%	10µM*	4%	.	?
CCn1ncc(Br)c1C(=O)Nc1cc([N+](=O)[O-])ccc1C	-12%	-11%	11%	9%	33%	-14%
Nc1c(C(=O)NCC2CCCO2)sc2nc3c(c(-c4ccco4)c12)CC/C3=C\c1ccco1 (centres undefined)	?	20%	?	8.9µM*	?	?
CN(C(=O)C1CCCO1)c1nnc(-c2cnccn2)s1 (centres undefined)	6%	-14%	-9%	-9%	3.3µM*	-4%
COc1ccc(C(c2nnnn2C(C)(C)C)N2CCN(c3nc4ccccc4s3)CC2)cc1 (centres undefined)	15%	-22%	?	-3%	1%[5.75 µM]	15%
COCCCn1c(=NC(=O)c2ccccc2)c(C#N)cc2c(=O)n3cccc(C)c3nc21	?	-1%	2.9µM*	5%	?	6%
CSc1ncccc1C(=O)NNC(=O)c1ccc(NS(=O)(=O)c2cccs2)cc1	1%	.	0%	49%	-1%	.
CC(C)(C)c1cc(Cl)ccc1OCCn1ccnc1	-10%	-10%	5.9µM*	?	?	-78%
O=C(Nc1ccc([N+](=O)[O-])cc1Cl)c1cc(Cl)ccc1O	1.3µM*	.	?	-7%	?	-39%
NC1=NC[C@H](Cc2ccc(O)cc2)N1CCc1cc(C(F)(F)F)cc(C(F)(F)F)c1	18%	1%	5.2µM*	-5%	2.1µM*	-8%
COc1ccc(CN(C(=O)CN2C(=O)NC3(CCC(C)CC3)C2=O)C(C)Cc2cccs2)cc1 (centres undefined)	?	-2%	9.3µM*	-7%	12µM*	.
Cn1c(C(=O)O)c(S(=O)(=O)c2ccc(Cl)cc2)c2ccccc21	2%	0%	31%	10%	-11%	1%
CC(C)[C@H](NC(=O)c1ccccc1)C(=O)OCC(=O)Nc1ncc(Cl)cc1Cl	-9%	7%	.	-6%	.	.

Screening results: PubChem BioAssay, National Center for Advancing Translational Sciences (NCATS)
